# Data from PubChem BioAssay (NCATS).
# Records with an inconclusive call do not appear. A call without a number means that no potency is given here. Calls of active or inactive are those of the source. Calls follow the shape of the dose curve; as a rule, active = well fitted curve in the direction sought with a large enough effect; inconclusive = small, poorly fitted or top-dose-only effect, or another doubt; inactive = no such curve, though single readings can be large; an effect the other way counts as inactive or inconclusive.
# Legend:
# [1] = target: Luciferin 4-monooxygenase (Photinus pyralis) (UniProt P08659); experiment: Primary firefly luciferase (FLuc) qHTS assay for identification of artifact compounds. (AID 1845220); also: nearly all actives have a fitted effect of over 60% in size
# Procedure, shortened: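 Compounds sat 15 min at room temperature with 10 uM luciferin and 10 uM ATP (pH 7.6 Tris acetate). Firefly luciferase (10 nM final) was then added, and luminescence was read 5 min later. Data normalized to no-enzyme and DMSO controls were Hill-fitted.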
# [2] = Primary fluorescence-based thiol-reactive (MSTI) qHTS assay for identification of artifact compounds. (AID 1845221);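 also: series mostly up to about 54 µM; thiol-reactive compounds lower the probe fluorescence signal; nearly all actives have a fitted effect of over 65% in size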
# Procedure, shortened: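 A multi-concentration qHTS design tested compounds against 4 uM MSTI, pH 7.4 phosphate-buffered saline. Plates were protected from light for 1 h at room temperature before imaging fluorescence.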
# [3] = Quantitative High-Throughput drug screen in 47 multiple myeloma cell lines against the NCATS MIPE library collection: FR4_PLB cell viability assay (AID 1918924; also: nearly all actives have a fitted effect of over 35% in size; also: potency is read from the fitted curve at half-maximal effect)
# Procedure, shortened: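 Myeloma cells (500 per well) were exposed to MIPE 4.0 compounds by pin transfer and incubated 48 hours at 37C, 5% CO2. Viability was read as ATP by CellTiter-Glo luminescence, normalised to DMSO (100%) and media-only (0%) wells.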
# [4] = target: Glutathione peroxidase 1 (Homo sapiens) (UniProt P07203); experiment: Primary qHTS Assay for Inhibitors of Recombinant Selenoprotein Glutathione Peroxidase 1 (GPX1) (AID 1845191); also: nearly all actives have a fitted effect of over 65% in size; also: potency is read from the fitted curve at half-maximal effect
# Procedure, shortened: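 NADPH consumption tracked by fluorescence at 340/450 nm between t=0 and t=15 min, room temperature. Final mix: 10 nM GPX1, 100 nM glutathione reductase, 1 mM GSH, 0.5 mM NADPH, 0.5 mM cumene hydroperoxide, 0.01% BSA; 30 min compound–enzyme preincubation.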
# [5] = system: Nanoluciferase (engineered Oplophorus gracilirostris luciferase); experiment: Primary Nanoluciferase (NLuc) qHTS assay for identification of artifact compounds. (AID 1845222); also: series mostly up to about 54 µM
# Procedure, shortened: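 Luminescence from secreted NLuc (filtered, 1:55-diluted S16 cell medium) read 5 min after Nano-Glo substrate; compounds preincubated 15 min, RT. Hill fits of inhibition normalized to DMSO and no-enzyme.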
# [6] = Primary redox qHTS assay for identification of artifact compounds. (AID 1845223)
# Procedure, shortened: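 Redox-cycling detection via DTT (250 uM final) oxidation coupled to Amplex Red (25 uM)/HRP (250 mU/mL) in HBSS. 15 min preincubation plus 30 min after DTT, room temperature. Ex/Em 525/598 nm; 4-parameter Hill fit against DMSO and 10 uM DA3003.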
# [7] = target: Phospholipid hydroperoxide glutathione peroxidase GPX4 (Homo sapiens) (UniProt P36969); experiment: Primary qHTS Assay for Inhibitors of Recombinant Selenoprotein Glutathione Peroxidase 4 (GPX4) (AID 1845192); also: nearly all actives have a fitted effect of over 65% in size; also: potency is read from the fitted curve at half-maximal effect
# Procedure, shortened: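 NADPH consumption followed by fluorescence at 340/450 nm, t=0 and after 15 min at room temperature. Reaction started with cumene hydroperoxide (0.5 mM final) after 30 min compound–GPX4 preincubation; final 200 nM GPX4, 100 nM GR, 1 mM GSH, 0.5 mM NADPH.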
# [8] = Quantitative High-Throughput drug screen in 47 multiple myeloma cell lines against the NCATS MIPE library collection: Delta47_JCRB cell viability assay (AID 1918925; also: nearly all actives have a fitted effect of over 45% in size; also: potency is read from the fitted curve at half-maximal effect)
# Procedure, shortened: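 Myeloma cell lines, 500 cells per well, exposed to MIPE 4.0 library compounds for 48 h at 37C, 5% CO2. Viability from ATP by CellTiter-Glo luminescence; normalised to DMSO (100%) and media-only (0%) wells.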
# Sequence of Phospholipid hydroperoxide glutathione peroxidase GPX4 (Homo sapiens) (P36969 whole entry, looked up): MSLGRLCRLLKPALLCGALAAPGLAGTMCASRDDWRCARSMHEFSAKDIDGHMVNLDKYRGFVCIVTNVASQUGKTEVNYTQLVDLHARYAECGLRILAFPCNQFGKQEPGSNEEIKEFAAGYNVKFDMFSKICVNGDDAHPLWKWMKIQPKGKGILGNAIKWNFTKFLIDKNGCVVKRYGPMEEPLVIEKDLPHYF
# Sequence of Glutathione peroxidase 1 (Homo sapiens) (P07203 whole entry, looked up): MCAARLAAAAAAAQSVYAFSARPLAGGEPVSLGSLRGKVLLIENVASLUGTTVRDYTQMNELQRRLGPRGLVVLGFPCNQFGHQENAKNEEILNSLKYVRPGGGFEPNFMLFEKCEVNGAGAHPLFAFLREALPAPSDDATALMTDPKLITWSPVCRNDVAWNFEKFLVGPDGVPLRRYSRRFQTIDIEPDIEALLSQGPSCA
smiles,measurement,setting,value
COc1cc(Oc2ccnc3cc(OC)c(OC)cc23)ccc1NC(=O)NC(C)c1nccs1 (centres undefined),Potency,[1],inactive
same,Potency,[2],inactive
CN1CCN(CCCN2c3ccccc3Sc3ccc(C(F)(F)F)cc32)CC1,Potency,[3],inactive
Oc1ccc(C2CNCCc3c2cc(O)c(O)c3Cl)cc1 (centres undefined),Potency,[3],inactive
N#CC[C@H](C1CCCC1)n1cc(-c2ncnc3[nH]ccc23)cn1,Potency,[4],25.5 µM (active)
same,Potency,[1],inactive
same,Potency,[2],inactive
same,outcome,[5],inactive
same,outcome,[6],inactive
OC[C@H](Cc1ccccc1)Nc1nc(Oc2ccc3c(c2)CCC3)nc2c1ncn2Cc1ccc(-c2ccccc2)cc1,Potency,[7],inactive
CCCn1c(=O)c2[nH]c(C34CC5CC3C[C@@H](C5)C4)nc2n(CCC)c1=O,Potency,[4],inactive
same,Potency,[7],inactive
same,Potency,[3],inactive
same,Potency,[8],inactive
CC1(C)Cc2c(-c3ccccc3)c(-c3ccc(Cl)cc3)c(CC(=O)O)n2C1,Potency,[7],inactive
same,Potency,[1],inactive
same,Potency,[2],inactive
same,outcome,[5],inactive
Cn1cc(-c2ccc3nnc(C(F)(F)c4ccc5ncccc5c4)n3n2)cn1,Potency,[7],inactive
same,Potency,[1],inactive
same,Potency,[2],inactive
same,outcome,[5],inactive
CCOc1ccn(-c2ccc(F)cc2)c(=O)c1C(=O)Nc1ccc(Oc2ccnc(N)c2Cl)c(F)c1,Potency,[7],inactive
same,Potency,[1],inactive
same,Potency,[2],inactive
same,outcome,[5],inactive
CCn1c(-c2nonc2N)nc2c(C#CC(C)(C)O)ncc(OC[C@H]3CCCNC3)c21,Potency,[4],inactive
same,Potency,[7],inactive
same,Potency,[8],0.0469 µM (active)
CS(=O)(=O)Oc1ccc2c(NC(N)=O)c(C(=O)c3ccc(Cl)cc3Cl)oc2c1,Potency,[4],inactive
same,Potency,[7],inactive
same,Potency,[3],inactive
same,Potency,[8],14.8 µM (active)
N#Cc1ccc(C(c2ccc(C#N)cc2)n2cncn2)cc1,Potency,[4],inactive
same,Potency,[7],inactive
same,Potency,[3],14.8 µM (active)
Fc1ccc(Cl)cc1-c1nc(Nc2ccncc2)c2nccnc2n1,Potency,[4],inactive
same,Potency,[7],inactive
same,Potency,[3],inactive
COCCNCCCn1c(C(=O)CF)c(-c2ccc(C)cc2)c2c(N)ncnc21,Potency,[4],inactive
same,Potency,[7],inactive
same,Potency,[8],inactive
O=c1ncn2nc(Sc3ccc(F)cc3F)ccc2c1-c1c(Cl)cccc1Cl,Potency,[7],inactive
S=C(NCc1ccc2c(c1)OCO2)N1CCN(c2ncnc3c2oc2ccccc23)CC1,Potency,[4],inactive
same,Potency,[1],inactive
same,Potency,[2],inactive
same,outcome,[5],inactive
same,Potency,[8],1.08 µM (active)
CO[C@@H]1[C@H](N(C)C(=O)c2ccccc2)C[C@H]2O[C@]1(C)n1c3ccccc3c3c4c(c5c6ccccc6n2c5c31)C(=O)NC4,Potency,[4],inactive
same,Potency,[3],inactive
same,Potency,[8],1.05 µM (active)
CCC(C)(C)C(=O)O[C@H]1C[C@@H](C)C=C2C=C[C@H](C)[C@H](CC[C@@H]3C[C@@H](O)CC(=O)O3)[C@H]21,Potency,[7],inactive
CCn1c(-c2nonc2N)nc2cnc(Oc3cccc(NC(=O)c4ccc(OCCN5CCOCC5)cc4)c3)cc21,Potency,[4],inactive
same,Potency,[7],inactive
same,Potency,[8],8.33 µM (active)
Cn1c(=O)c(F)c(Nc2ccc(I)cc2F)c2c(=O)n(C[C@@H](O)CO)cnc21,Potency,[4],inactive
same,Potency,[7],inactive
same,Potency,[3],inactive
Nc1nc2[nH]cc(CCc3ccc(C(=O)N[C@@H](CCC(=O)O)C(=O)O)cc3)c2c(=O)[nH]1,Potency,[4],inactive
same,Potency,[7],inactive
same,Potency,[8],inactive
CCc1ccc(CCOc2ccc(CC3SC(=O)NC3=O)cc2)nc1 (centres undefined),Potency,[4],inactive
same,Potency,[7],inactive
same,Potency,[3],inactive
O=C(C1CC1)N1CC[C@@H](Cn2c(-c3ccc(-c4ccc5occc5c4)cc3)nc3cnccc32)C1,Potency,[7],22.7 µM (active)
COc1ccc(CCN2CCN(CCCc3ccccc3)CC2)cc1OC,Potency,[7],inactive
same,Potency,[1],inactive
same,Potency,[2],inactive
same,outcome,[5],inactive
CCCc1nc2c(C)cc(-c3nc4ccccc4n3C)cc2n1Cc1ccc(-c2ccccc2C(=O)O)cc1,Potency,[4],inactive
same,Potency,[7],inactive
same,Potency,[8],inactive
O=C(O)[C@@H](c1ccc(OCc2ccc3ccccc3n2)cc1)C1CCCC1,Potency,[4],inactive
same,Potency,[7],inactive
same,Potency,[3],inactive
Cc1cccc(-c2nn(C(=S)Nc3ccccc3)cc2-c2ccnc3ccccc23)n1,Potency,[4],inactive
same,Potency,[3],inactive
same,Potency,[8],16.6 µM (active)
Cc1ccnc(NS(=O)(=O)c2ccc(NC(=O)Nc3ccc(S(=O)(=O)Nc4nccc(C)n4)cc3)cc2)n1,Potency,[7],inactive
same,Potency,[1],inactive
same,Potency,[2],inactive
CC(c1cc2ccccc2s1)N(O)C(N)=O (centres undefined),Potency,[4],inactive
same,Potency,[7],inactive
same,Potency,[3],inactive
same,Potency,[8],inactive
COc1ccc(C2=N[C@H](c3ccc(Cl)cc3)[C@H](c3ccc(Cl)cc3)N2C(=O)N2CCNC(=O)C2)c(OC(C)C)c1,Potency,[4],inactive
same,Potency,[7],inactive
same,Potency,[8],2.35 µM (active)
Oc1cccc(-c2nc(N3CCOCC3)c3oc4ncccc4c3n2)c1,Potency,[4],inactive
same,Potency,[3],0.0762 µM (active)
same,Potency,[8],0.0171 µM (active)
CCN(CC)CCCC(C)Nc1nc(C)cc(Nc2ccc3nc(C)cc(N)c3c2)n1 (centres undefined),Potency,[4],inactive
same,Potency,[7],inactive
same,Potency,[8],4.69 µM (active)
